# Screening data as filed in PubChem BioAssay.
# TGFb SMAD3 inh = qHTS for Inhibitors of TGF-b | 1.2% of 410,000 active | Potency, µM (series often up to 46.1 µM), without a hit: at the highest dose activity, negative = inhibition, most hits filed as inhibitors | AID 588855, 2011 | HepG2 CAGA-GFP TGF-b/SMAD3 reporter, GFP fluorescence, 18 h; TGF-beta stimulated, 500 pg/mL final; note: % is set by controls: 0 for no effect and ±100 for the full control effect; nearly all actives have a fitted effect of over 65% in size
#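 First, reporter cells (HEPG2 CAGA-GFP) rested 2 h at 37 degrees C. Next, compounds were pinned in and TGF-beta added to 500 pg/mL final. After 18 h, GFP was imaged per cell and summed per well.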
# DT40 TDP1 no CPT = qHTS for Inhibitors of human tyrosyl-DNA phosphodiesterase 1 (TDP1): qHTS in cells in absence of CPT; DT40 Tdp1-/- hTDP1 cells, no CPT, ATP luminescence, 48 h; Potency, µM (doses to about 46.2 µM), inactives show top-dose activity change, negative = growth inhibition, usual class: inhibitors; 15% of 420,000 active; note: % is set by controls: 0 for no effect and ±100 for the full control effect; nearly all actives have a fitted effect of over 55% in size
#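 Luminescent ATP content (CellTiter-Glo) served as the growth readout. Knockout chicken DT40 cells expressing human TDP1 were exposed to compounds without camptothecin for a minimum 48 hr at 37 °C.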
# ATXN2 expr inh = Primary qHTS for Inhibitors of ATXN expression; HEK-293 ATXN2-luciferase reporter, luminescence, 24 h; Potency, µM (titrated, usually from 57 µM), inactives show at the top dose activity change, negative = inhibition, most hits filed as inhibitors; 0.72% of 360,000 active; AID 1745845, 2022; note: % is set by controls: 0 for no effect and ±100 for the full control effect; nearly all actives have a fitted effect of over 55% in size
#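 qHTS (up to 57 uM final) was run with 24 h compound exposure of reporter cells at 37 °C. Each well was multiplexed: SteadyGlo luminescence measured ATXN2-luciferase expression after a fluorogenic Gly-Phe-AFC viability readout (25 uM final).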
# HepG2 viability = qHTS for Inhibitors of TGF-b: Cytotox Counterscreen | HepG2 CAGA-GFP viability, ATP luminescence, 18 h | Potency, µM (top dose mostly 46.1 µM), for the others: at the highest dose activity change, negative = cytotoxicity, usual class: cytotoxic | 0.76% of 410,000 active
#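 HepG2 CAGA-GFP cells (1000/well, DMEM with 1% FBS) received compound, then TGF-beta at 500 pg/mL final, and were incubated 18 hours at 37 degrees C. Viability was read by CellTiter-Glo luminescence. Media-only wells were set as complete cell-killing and DMSO as no toxicity.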
# ATXN viability = Viability Counterscreen for Primary qHTS for Inhibitors of ATXN expression | S2 cells (HEK-293 line with an ATXN2-luciferase reporter) viability, CellTiter-Fluor protease fluorescence, 24 h | Potency, µM (highest dose often 56.7 µM), actives largely listed as cytotoxic | 0.49% of 400,000 active | AID 651635, 2014; note: nearly all actives have a fitted effect of over 40% in size
# TDP1 cell CPT = qHTS for Inhibitors of human tyrosyl-DNA phosphodiesterase 1 (TDP1): qHTS in cells in presence of CPT; 12% of 420,000 active; chicken DT40 Tdp1-/-;hTDP1 cells + 20 nM CPT, ATP luminescence, 48 h; Potency, µM (top dose mostly 46.2 µM), inactives show at the top dose activity change, negative = growth inhibition, actives largely listed as inhibitors; AID 686979, 2013; note: % is set by controls: 0 for no effect and ±100 for the full control effect; nearly all actives have a fitted effect of over 55% in size
#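 Cell growth measured by CellTiter-Glo luminescence after a minimum 48 h, 37 C compound exposure with 20 nM CPT in Tdp1-knockout DT40 cells stably expressing hTDP1, seeded 400/well; qHTS titration format.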
# The depositor's hits bear a star; i = inactive; ? = inconclusive; nt = no result shown. Sampled rows, rich in hits. Any-hit rate of the full collection: about 17%. Calls come from the whole dose curve; as a rule, active = well fitted curve in the direction sought with a large enough effect; inconclusive = small, poorly fitted or top-dose-only effect, or another doubt; inactive = no such curve, though single readings can be large; an effect the other way counts as inactive or inconclusive. Potency is the fitted concentration of half-maximal effect.
SMILES,TGFb SMAD3 inh,DT40 TDP1 no CPT,ATXN2 expr inh,HepG2 viability,ATXN viability,TDP1 cell CPT
Cc1cccc2sc(NNC(=O)C3COc4ccccc4O3)nc12 (centres undefined),-12.0%,?,-10.5%,-8.3%,i,?
Cc1ccccc1C(=O)Nc1cc(S(=O)(=O)N2CCCCC2)ccc1N1CCN(C)CC1,-22.6%,-43.8%,-18.0%,-28.4%,i,-10.1%
CCCC(=O)NC(c1ccc(Cl)cc1Cl)c1ccc2cccnc2c1O (centres undefined),?,4.61µM*,?,-17.5%,i,4.11µM*
CCC(=O)NC(c1cccs1)c1ccc2cccnc2c1O (centres undefined),1µM*,4.61µM*,nt,0.8%,?,2.91µM*
Cc1cc(C)nc(NS(=O)(=O)c2ccc(NC(=O)CSc3nc4ccccc4[nH]3)cc2)n1,?,-50.1%,0.9%,-8.9%,i,-10.6%
COc1ccc(N2C(=O)CC(NNc3ncc(Cl)cc3Cl)C2=O)cc1 (centres undefined),0.0%,14.6µM*,-24.3%,-20.5%,nt,14.6µM*
Oc1ccc(/C=N/N2CCN(C3c4ccccc4-c4ccccc43)CC2)cc1O,-38.4%,10.3µM*,?,-29.6%,?,8.2µM*
Cc1ccc(C)c(-c2nc3ccc(N)cc3[nH]2)c1,-1.8%,14.6µM*,10.1%,-0.5%,?,23.1µM*
O=c1cnn(-c2ccccc2)c(-c2ccccc2)c1,-4.1%,18.4µM*,48.0%,-11.2%,i,?
COc1ccccc1OCCC(=O)OCC(=O)Nc1ncc(Cl)cc1Cl,6.0%,1.0%,1.4%,3.5%,i,0.5%
Cc1cccc(N2CCN(C(=O)c3cn(CC(C)C)c(=O)c4c3c3ccccc3n4C)CC2)c1C,-21.1%,5.17µM*,9.4%,-31.5%,i,8.2µM*
C=C1c2ccccc2NC(=S)N1Cc1ccc2c(c1)OCO2,?,4.11µM*,9.5%,-30.6%,nt,-27.3%
C=CCNC(=S)NNc1nc(N2CCCC2)nc(N2CCCC2)n1,-18.7%,-19.8%,nt,0.3%,i,-27.7%
O=C(Nc1cccc(C(F)(F)F)c1)NC1CCCCC1,-6.0%,?,13.3%,-25.1%,i,23.1µM*
Fc1cccc(Cc2c(-c3ccco3)nc3ccc(Br)cn23)c1,?,16.4µM*,-24.7%,-97.2%,nt,16.4µM*
CCN1C[C@@H]2[C@@H]3C(=O)N(C)C(=O)[C@@H]3[C@](Cc3ccccc3)(C1=O)N2C(=O)c1ccc(Cl)c(Cl)c1,-6.2%,?,4.6%,-16.1%,i,?
COc1cc(/C=N/N2CCN(C3c4ccccc4-c4ccccc43)CC2)cc(OC)c1OC,-17.6%,14.6µM*,6.5%,-4.2%,i,16.4µM*
CC1CCCN(CCCNC(=O)c2coc3nc4ccccc4nc23)C1 (centres undefined),?,-6.8%,-4.9%,-0.9%,i,6.4%
CCOc1ccccc1CNC(=O)Cn1nc(N2CCN(c3ccccc3)CC2)ccc1=O,-19.1%,20.6µM*,-28.6%,-17.1%,i,20.6µM*
Cc1ccc(N2C(=O)c3sc4nnc(C)c(=O)n4c3C2=O)cc1,20.2%,-4.9%,3.8%,-17.7%,?,-24.3%
Clc1cccc(CSc2nnc(-c3c[nH]c4ccccc34)o2)c1,?,?,12.9%,12.6µM*,i,?
Cc1cc(N2CCCC2)nc2ccc(NC(=S)NCCCOC(C)C)cc12,0.0%,?,-15.3%,-13.2%,i,?
COc1ccccc1CN1C(=O)C(C)ON=C1c1ccccc1F (centres undefined),1.0%,?,-1.8%,-7.8%,i,-23.8%
Cc1ccc(Cl)cc1NC(=O)COC(=O)c1ccccc1O,17.1%,20.9%,-0.5%,-8.8%,i,-1.7%
O=C(Nc1cccnc1)c1cc2cc(Br)ccc2o1,-17.5%,-17.0%,-0.2%,-37.0%,?,?
SMILES,TGFb SMAD3 inh,DT40 TDP1 no CPT,ATXN2 expr inh,HepG2 viability,ATXN viability,TDP1 cell CPT
Cn1c(SCC(=O)OC2CCCCC2)nnc1-c1ccco1,5.3%,2.5%,0.6%,2.9%,i,-2.2%
COc1cc(C2CC(=O)Oc3c(C(CCN4CCCC(C)C4)c4ccc(N(C)C)cc4)c(OC)cc(OC)c32)cc(OC)c1OC (centres undefined),-10.2%,-28.9%,-11.8%,-4.9%,i,-29.3%
Cc1cccc(S(=O)(=O)NC(=O)C2(C)CCN2C(=O)Cc2ccc(-c3ccccc3)cc2)c1 (centres undefined),-1.8%,?,-12.3%,-0.3%,i,3.8%
CC(/C=N/n1c(-c2cccnc2)n[nH]c1=S)=C\c1ccccc1,-2.6%,?,-4.3%,-4.8%,i,?
O=C(C=Cc1ccccn1)c1ccccc1,6.31µM*,2.91µM*,?,10µM*,nt,3.26µM*
CC1CN(N=Cc2ccc([N+](=O)[O-])o2)C(=N)O1 (centres undefined),?,18.4µM*,-28.2%,-41.3%,i,20.6µM*
CCN(C(=O)COC(=O)c1cccnc1Nc1ccccc1F)C1CCS(=O)(=O)C1 (centres undefined),-7.4%,-11.6%,52.1%,0.1%,i,15.2%
O=C(c1cc(-c2cccnc2)nc2ccc(Br)cc12)N1CCN(c2ncccn2)CC1,3.1%,18.4µM*,15.7%,-23.5%,i,?
NC(=O)[C@H]1CC2(CC(c3cccc(NC(=O)CC(c4ccccc4)c4ccccc4)c3)=NO2)CN1C(=O)c1ccccc1C(=O)c1ccccc1 (some centres undefined),-16.0%,?,-4.5%,-1.9%,i,13µM*
CC(C)NC(=O)N(C)C[C@H]1Oc2c(NC(=O)Nc3ccc(C(F)(F)F)cc3)cccc2C(=O)N([C@H](C)CO)C[C@@H]1C,?,18.4µM*,-7.6%,-26.5%,?,?
CC(=O)c1ccc(NC(=O)Cn2ncc3c(C)n(Cc4ccc(F)cc4)c(C)c3c2=O)cc1,-2.1%,-17.5%,nt,-0.5%,nt,1.2%
Cc1cccn2cc(-c3ccc(S(=O)(=O)N4CCCCC4)cc3)nc12,6.4%,?,-10.1%,-14.8%,i,?
COc1ccccc1CNC(=O)C1CC(c2c(Cl)cccc2Cl)=NO1 (centres undefined),8.0%,-29.2%,4.4%,-8.4%,i,-26.0%
